Experimental data: ChEMBL document CHEMBL3988442, “University of Dundee, Small-Polar-MMV Screening Library” (2021)

The compounds below were run against AMP-activated protein kinase, AMPK (Homo sapiens) (UniProt P54646+O43741+P54619+Q9UGJ0+Q9Y478+Q13131+Q9UGI9) (assay: AMP-dependent Kinase enzyme assay. An in vitro enzyme assay that detects ADP turnover that is directly proportional to AMPK activity. This uses naive AMPK that is activated during the assay with MK-8722). Details: 30 µM.
Type: functional
Set-up: scale not given: direction of the effect not stated beside the values
`CN1CCN(CCOc2ccc(NC(=O)c3cnc[nH]3)cc2)CC1` gave a Percent Effect of 0.519%.
In the case of `O=C(NC1CCCC1)N1C[C@H]2CN(c3ccncc3)C[C@@]2(C(=O)O)C1`, the Percent Effect is reported as 9.08%.
`CCN(CC)CCCNC(=O)Nc1c(C)cccc1C(C)C` was tested, and the Percent Effect was 4.58%.
`COC1CCN(c2ccc(F)cc2CN(C)C(=O)c2cc[nH]n2)CC1` showed a Percent Effect of 12.3%.
Work on `NC(=O)CC1CCN(Cc2ccccc2OCC(F)(F)F)CC1` yielded a Percent Effect of -3.02%.
With `CCC(C)(CC(=O)OC)NCc1c(C)noc1C` (stereo not given) the Percent Effect was 4.75%.
For `CCCN(CCc1ccccn1)C(=O)Cn1cnnn1`, the Percent Effect was 4.35%.
In the case of `CSc1nccc(N2CCC(NCc3ccc4nsnc4c3)CC2)n1`, the Percent Effect is reported as 2.27%.
Compound `COC1CCCOC12CCN(C(=O)NCCc1cccs1)CC2` (stereo not given) has a Percent Effect of 4.16%.
Compound `CC(C)Cn1ccnc1CNC(=O)N1CCCC1CN1CCOCC1` (stereo not given) has a Percent Effect of -4.29%.
Compound `CCc1nnc(C(C)N2CCN(CCC(=O)NC3CC3)CC2)o1` (stereo not given) has a Percent Effect of 8.34%.
In the case of `O=C(NC1CCCN(Cc2c(F)cccc2F)C1)c1cc[nH]n1` (stereo not given), the Percent Effect is reported as -4.83%.
Compound `N#CC1(NC(=O)CN2CCc3c(ncn3C3CC3)C2)CCCC1` has a Percent Effect of -7.46%.
`CCc1cccc(OCCCN(C)C(=O)CN2CCNC2=O)c1` was tested, and the Percent Effect was 5.57%.
Work on `CC(NCC(=O)Nc1ccc(N2CCCCCC2)cc1)c1cccs1` (stereo not given) yielded a Percent Effect of 16.8%.
`CN(CCCc1cnn(C)c1)Cc1cc2n(n1)CCCN(C)C2` showed a Percent Effect of -6.92%.
With `CC(NC(=O)N1CCC1)c1ccc(S(N)(=O)=O)cc1` (stereo not given) the Percent Effect was 7.72%.
In the case of `CN(C)c1ccc(C(=O)Nc2cnn(Cc3ccccn3)c2)cc1`, the Percent Effect is reported as -1.9%.
Compound `CN(Cc1cnc(N)nc1)C(=O)C1CCN(C(=O)C2CCCC2)CC1` has a Percent Effect of -0.173%.
For `C[C@@H]1CN(c2ccc(Cl)cn2)C[C@]1(C)O`, the Percent Effect was -1.99%.
`Cc1cnn(CCNCC(=O)N2CCN(c3ccccc3)CC2)c1` was tested, and the Percent Effect was -5.8%.
In the case of `COc1ccc(Cl)cc1CN(C)C(=O)CN1C(=O)OC[C@@H]1C(C)C`, the Percent Effect is reported as 1.71%.
`CC(C)c1ccc(/C=C/CC(=O)NC2CCN(C(N)=O)C2)cc1` (stereo not given) showed a Percent Effect of 1.32%.
Work on `CN(Cc1cnn(C)c1)C(=O)Nc1cccnc1-n1cccn1` yielded a Percent Effect of 0.000815%.
For `Cc1cccc(C)c1Nc1noc2c1CN(C(=O)c1ccn(C)n1)CC2`, the Percent Effect was 15.9%.
In the case of `Cn1ccnc1-c1cn(CCCc2csc(N)n2)nn1`, the Percent Effect is reported as -21%.
`CCn1c(C2CCN(C(=O)c3ccc4sc(C)nc4c3)CC2)n[nH]c1=O` gave a Percent Effect of -0.0637%.
Compound `CCN(CC(=O)NC)C(=O)c1sc(Cc2ccccc2)nc1C` has a Percent Effect of -3.98%.
Work on `CC(C)N1CCC(CC(=O)NCc2cc(O)ncn2)CC1` yielded a Percent Effect of -3.46%.
`CC(C)C(=O)NCCc1nc(-c2ccncc2)n[nH]1` showed a Percent Effect of 10.7%.
Work on `CN(C)c1cccc(C(=O)Nc2cnn(CC(N)=O)c2)c1` yielded a Percent Effect of 3.58%.
`CC(C)c1ccc(/C=C/CC(=O)NC2CCS(=O)(=O)CC2)cc1` was tested, and the Percent Effect was -2.16%.
`Cc1nc(CNC(=O)Nc2cc(F)ccc2N2CCN(C)CC2)no1` was tested, and the Percent Effect was 13.3%.
`COc1cc2c(cc1OC)CN(C(=O)NCC1CCCO1)CC2` (stereo not given) was tested, and the Percent Effect was -8.87%.
`Cc1cncnc1C1CCN(C(=O)C2(C)CCCCN2C)CC1` (stereo not given) gave a Percent Effect of 17%.
Work on `CCc1cc(CN2CCCCC2c2ccc(F)cc2)on1` (stereo not given) yielded a Percent Effect of 2.23%.
`COc1cc(Br)c(CNc2ccn(CCC(N)=O)n2)cc1OC` showed a Percent Effect of 3.74%.
Compound `CC(O)Cc1cn(CC2CCN(C3CCSCC3)CC2)nn1` (stereo not given) has a Percent Effect of -7.5%.
`CC(=O)N1CCCN(C(=O)NC(C)Cn2ccnc2)CC1` (stereo not given) showed a Percent Effect of -5.96%.
Work on `COc1cc(NCCCSc2nnc(C)s2)ncn1` yielded a Percent Effect of 13.7%.
